Results from the supplement of paper PMC6555819.

Assays:
Test in all cases: PBM binding z-score (relative to random genomic background probes); higher = stronger binding; sequences stand for … in GC…GCGATTGACAGCGTAGAATGAAGG
[1] = system: FXR:RXRa (NR concentration 270 nM, RXRa partner concentration 90 nM)
Summary of the method: (§1)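 Scanned fluorescence from custom Agilent 4×180K protein-binding microarrays was regression-normalized. Binding z-scores use random background probes as reference. Ligand-free nuclear receptor dimers were incubated on the arrays for 1 h and detected with antibodies against each partner (one per run).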

[2] = system: LXRa:RXRa (NR concentration 270 nM, RXRa partner concentration 90 nM)
Summary of the method: as §1

[3] = system: LXRa homodimer (NR concentration 270 nM)
Summary of the method: as §1

[4] = system: LXRb:RXRa (NR concentration 270 nM, RXRa partner concentration 90 nM)
Summary of the method: as §1

[5] = system: LXRb homodimer (NR concentration 270 nM)
Summary of the method: as §1

[6] = system: PPARa:RXRa (NR concentration 270 nM, RXRa partner concentration 90 nM)
Summary of the method: as §1

[7] = system: PPARg:RXRa (NR concentration 180 nM, RXRa partner concentration 90 nM)
Summary of the method: as §1

[8] = system: PPARg:RXRa 270nM:90nM, anti-RXR (NR concentration 270 nM, RXRa partner concentration 90 nM)
Summary of the method: as §1

[9] = system: PPARg:RXRa 30nM:10nM, anti-RXR (NR concentration 30 nM, RXRa partner concentration 10 nM)
Summary of the method: as §1

[10] = system: PPARg:RXRa 90nM:30nM, anti-RXR (NR concentration 90 nM, RXRa partner concentration 30 nM)
Summary of the method: as §1

Sequence	PBM binding z-score [1]	PBM binding z-score [2]	PBM binding z-score [3]	PBM binding z-score [4]	PBM binding z-score [5]	PBM binding z-score [6]	PBM binding z-score [7]	PBM binding z-score [8]	PBM binding z-score [9]	PBM binding z-score [10]
ATATGTAGGCTAGCTGGGGTCATTCAGACTAGGC	3.46	3.2	1.14	3.49	-0.151	4.32	3.2	3.64	1.1	2.83
CCGACTGGGGCAGGAAGGTTACCATACCATCCGG	-0.0935	-0.228	-0.392	-0.202	-0.995	0.76	0.782	0.189	-0.465	-0.0165
ATATCTAGGTAACCAAGTTCAGTGAATGCCGAAC	0.636	0.866	0.932	0.565	0.434	2.98	4.48	3.23	1.23	2.32
TTACCAGGGTGAGCTGAGGTCGTTGATCCAACTC	1.3	1.44	-0.264	0.797	-1.42	1.87	0.186	1.08	-0.0751	0.766
ACTAGCAGGCGAAGTTTGGGTCACTCAAACAAAG	-0.1	-0.222	-0.509	0.307	-0.961	1.22	-0.19	0.0876	-0.449	-0.106
ACTTACGGGTCAACGAGATTATAGCACGCGTATA	6.86	4.16	0.415	3.82	1.09	5.71	5.29	5.21	2.2	4.07
CGAACTTGGTCATCCAGGACAGTGAATACATTGA	0.205	-0.0973	-0.0371	-0.13	-0.606	0.208	0.624	-0.0338	0.133	-0.228
GCAGATAGGTAATACAAGGTGAAAGTCCGATTGT	1.42	2.24	0.134	0.475	-0.791	1.04	0.544	0.592	0.199	0.421
ATCTCTAGGTAACCAAGTTCAGTGACTGCCGAAC	0.544	1.09	1.07	0.872	0.838	1.24	0.732	1.15	0.402	0.958
TCTTGTATATCAATAGAGGTTAAGAAAGTGCGCT	0.889	3.66	0.646	1.74	0.472	1.77	0.559	1.69	3.02	2.45
CGTCCAAGGTCAGAGAGGTCCGTGAATGCCGAGT	4.9	3.08	-0.0652	1.98	-0.373	3.88	1.83	2.4	-0.0552	1.08
CGAACTAGGTCATCCAGCACAGTGAATACATTGA	4.05	2.64	0.684	2.07	0.124	4.78	7.47	6.28	3.93	5.81
GCGACTGGGGCAAAGCAGGTTACCCTAAGGTTGG	0.366	0.0738	-0.555	0.116	-0.841	1.56	1.08	1.52	-0.381	0.659
ATCTCTAGGTAAAGATAGTTCAGTGCATGCAAAT	0.301	4	0.693	0.899	0.443	0.697	0.357	0.286	0.0573	0.225
CCGACTGGGGCATAGGGTTACCATAAGCCAGCCC	0.216	1.62	-0.605	0.389	-0.905	2.07	3.45	4.29	2.36	4
TTACCAAGGTGAGGGTCGTTGATCCCTCTGTAGA	1.32	0.898	-0.621	0.915	-0.774	1.88	0.82	2.03	0.53	1.46
GCATATAGGTCATACAAGGTGAAAGTCCGATTGT	6.4	5.8	2.37	4.27	0.913	5.75	7.36	6.55	4.09	6.05
CAAACTAGGGCAAGAGGTCAAAGTCCGCTTCCCG	5.03	5.04	4.65	4.67	0.677	5.74	8.05	6.92	5.45	6.96
CCTTCCGGGTCACTCCAGGTTATAGCATCGGAGT	4.29	7.37	1.67	5.1	0.22	4.38	4.22	4.36	1.22	3.15
CGAACTCGGTCATTGACAGGACAGTGAATAGTAA	1.78	1.2	0.283	0.401	-0.271	1.07	0.725	0.451	-0.134	0.0163
CTTCAAAGTTCAACTAAGGTAACGTAAAGCACGC	7.28	6.39	5.24	4.06	2.56	5.12	3.32	4.03	1.49	3.06
CCTACTGGGCCAAAAAGGTCATGGATGCCGATAA	3.67	4.35	2.1	4.13	-0.189	5.2	4.16	4.82	1.68	3.88

Sequence	PBM binding z-score [1]	PBM binding z-score [2]	PBM binding z-score [3]	PBM binding z-score [4]	PBM binding z-score [5]	PBM binding z-score [6]	PBM binding z-score [7]	PBM binding z-score [8]	PBM binding z-score [9]	PBM binding z-score [10]
TCGAGTAGGTTACCAATGGGTCATTCAGCTTTCT	1.16	3.38	0.134	2.15	-0.601	2.66	0.754	1.91	1.5	1.72
ATCTCTAGGTAAAAGTTCAGTGATTCCCGAGGAT	0.618	1.07	1.4	0.613	0.691	4.08	7.48	7.11	7.32	8.09
CCGACTGGGGCAAATGTTACCATACTCAGTACGA	0.0667	-0.122	0.0319	0.411	-0.698	2.25	4.31	5.16	3.62	5.18
CCGAGTAGGTTACGGGGCATTCAGGCAACGGTGA	0.382	0.612	-0.693	0.593	-0.641	2.14	2.87	3.66	1.1	2.95
CGTCCAAGGTCAAAGAGGTCAGTGAATGCCGAGT	7.54	6.09	4.44	5.48	1.51	5.88	5.22	5.89	2.41	4.63
CCTCGGCGGACAGAAGGTCAGAGCTGTCCGCTTT	1.18	1.29	-0.126	0.771	-1.09	1.64	-0.606	0.898	-0.662	-0.0722
CGAACGAGGGCATGAGTTGGTAGCAAATGCCGAT	0.159	0.0461	-0.707	-0.2	-1.32	1.06	0.849	0.827	0.00769	0.471
TCTCGGAGGACAAGAAAGGTCAGAGCTCGACATC	2.65	3.41	2.12	2.65	-0.275	3.37	0.803	2.26	2.52	2.37
CCTGCTAGGTCATGGTTAGCTAATCTACAGTATG	3.74	2.32	-0.0293	1.71	-0.265	3.76	2.65	3.06	0.508	2.06
CTCGAAAGGTCGTGCTCAGGTCAGTATACCAAAC	5.86	5.15	1.44	4.15	0.558	5.2	3.19	4.09	1.06	2.7
CCTGACGGGTCAAGGTTATAGCACGGGTGGTACG	4.36	2.88	0.0717	2.21	-0.369	4	2.54	2.92	0.472	1.61
GCTCGGAGGACAAGGGCAGAGCTTTGTCCGTAGA	-0.487	-0.674	-0.975	-1.04	-1.47	-0.451	-0.879	-0.532	-1.18	-0.777
AGAACGAGGGCACGCTGAGTTGATAGGAGAGTAG	0.875	0.502	-0.34	0.213	-0.689	2.07	2.14	1.82	0.367	1.14
CGTCCAAGGTCAGAGAGTTCAGTGAATGCCGAGT	5.22	4.79	3.36	3	-0.278	3.89	2.14	2.83	0.445	1.82
ATCGAAAGGTCGACGAGGTCAGTATACACCGTTT	5.54	5.03	1.52	4.61	0.78	5.04	3.64	4.13	1.28	2.65
GCTAGGAGGACAAGGTCAGAGCTTTGTCCGTAGA	1.46	1.37	-0.572	0.865	-0.916	2.36	0.985	1.44	-0.224	0.93
CATACAGGGTCAGCTAGGCCAGAGCAGGGACGGC	4.49	3.07	-0.271	2.11	0.561	4.35	3.33	3.05	0.789	1.85
ACTATTAGTTGAGACGAGGGCAACCGTTAGGTTG	0.584	0.15	0.0603	-0.161	0.0285	0.115	0.198	-0.206	-0.415	-0.374
ATCTATAGGTAAAAGTTCAGTGAATCCCGAGGAT	0.696	1.58	1.09	1.06	0.602	3.99	6.8	6.94	5.53	7.36
CGTCCGAGGTCAGCAGGTCAGTGAAAGCGACGTG	6.67	4.61	0.517	3.78	0.00416	5.44	5.32	5.3	1.73	4.16
GCATATAGGTAATACAAGCTGAAAGTCCGATTGT	-0.216	-0.314	-0.237	-0.399	-0.434	0.493	0.856	0.592	0.14	0.385
CCTCACGGGTCACTCCAGGTTATAGCATCGGAGT	4.64	7.34	1.76	5.28	0.129	4.16	2.19	2.85	0.902	1.92
